Assay outcomes from PubChem BioAssay.
HT1080-NT tox: kills 2HG-producing HT-1080-NT fibrosarcoma cells; 1.6% of 360,000 active; Potency, µM (highest dose often 46.1 µM), for the others: top-dose activity, negative = less viability, most hits filed as cytotoxic; HT-1080-NT fibrosarcoma viability, CellTiter-Glo ATP luminescence, 48 h; AID 686970;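 further: NT is the 2HG producing partner of a matched IDH1 knockdown line; potency means the concentration at half of the fitted maximal effect; 0% = DMSO-treated cells and -100% = media-only wells without cells; nearly all actives have a fitted effect of over 55% in size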
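750 cells/well, RPMI + 5% FBS; 2 h settle, compound pin-transfer, 48 h at 37 degrees C. CellTiter-Glo 10 min RT, luminescence. Normalized to DMSO and media-only wells.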
IL-1B inflam inh: inflammasome signaling inhibition, IL-1 beta readout; THP-1 LPS/ATP IL-1B secretion, AlphaLISA, 16 h; hits give low values; activity change, % at 57.5 µM; 4.7% of 360,000 active; AID 743279; in the data active means activity change below about -50%; inconclusive means mostly about -30% to -49%
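Secreted IL-1B measured by AlphaLISA bead assay after 16 h compound exposure of THP-1 cells; compounds (final up to 57.5 uM) added 1 h before LPS (250 ng/mL) and ATP (1.25 mM) stimulation; lower signal means less secretion.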
DT40 TDP1 no CPT: qHTS for Inhibitors of human tyrosyl-DNA phosphodiesterase 1 (TDP1): qHTS in cells in absence of CPT; DT40 Tdp1-/- hTDP1 cells, no CPT, ATP luminescence, 48 h; Potency, µM (highest dose often 46.2 µM), inactives show at the highest dose activity change, negative = growth inhibition, hits mostly inhibitors; 15% of 420,000 active; further: potency means the concentration at half of the fitted maximal effect; nearly all actives have a fitted effect of over 55% in size
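Readout: luminescence from CellTiter-Glo after 30 min in the dark at RT. Cells: DT40 Tdp1-/- with stable hTDP1, 400/well. Exposure: compounds alone, ≥48 hr, 37 °C.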
HT1080 IDH1KD tx: toxicity to HT-1080 IDH1 knockdown cells (counter line); 2% of 360,000 active; HT-1080 IDH1 knockdown viability, ATP luminescence, 48 h; Potency, µM (series often up to 46.1 µM), for inactives: top-dose activity, negative = toxicity, actives largely listed as cytotoxic;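 further: potency means the concentration at half of the fitted maximal effect; 0% = DMSO wells and -100% = cell-free medium wells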
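Knockdown cells (IDH1KD HT-1080) received compounds 2 h after plating at 750 cells/well and were kept 48 h at 37 °C in 5% FBS RPMI. A CellTiter-Glo luminescence read gave % activity for curve fitting.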
TDP1 cell CPT: DT40-hTDP1 cell growth loss with CPT; 12% of 420,000 active; chicken DT40 Tdp1-/-;hTDP1 cells + 20 nM CPT, ATP luminescence, 48 h; Potency, µM (series often up to 46.2 µM), for inactives: top-dose activity change, negative = growth inhibition, most hits filed as inhibitors; further: potency means the concentration at half of the fitted maximal effect; nearly all actives have a fitted effect of over 55% in size
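Cell growth measured by CellTiter-Glo luminescence after a minimum 48 h, 37 C compound exposure with 20 nM CPT in Tdp1-knockout DT40 cells stably expressing hTDP1, seeded 400/well; qHTS titration format.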
uPA surface inh: inhibitors of cell surface uPA generation; cell surface uPA generation assay, qHTS; Potency, µM (highest dose often 38.3 µM), without a hit: at the highest dose activity change, negative = inhibition, actives largely listed as inhibitors; 0.31% of 330,000 active; AID 540303; active means well fitted inhibition curve with a large enough effect; inconclusive means small, poorly fitted or top-dose-only effect; inactive means no such curve, though single readings can be large or run the other way; tested in mouse RAW 264.7 cells; further: potency means the concentration at half of the fitted maximal effect; nearly all actives have a fitted effect of over 55% in size
Starred values were filed as active, the others as inactive; i = inactive; ? = inconclusive; . = no result shown; [ ] = dose if it differs, or a comment. A selection: hits, their analogues and other compounds. The true share with any hit is near 19%. Unless noted, the call rests on the fitted dose curve; in most records, active means well fitted curve in the direction sought with a large enough effect; inconclusive means small, poorly fitted or top-dose-only effect, or another doubt; inactive means no such curve, though single readings can be large; an effect the other way counts as inactive or inconclusive. Unless noted, on the % scale 0 is the no-effect control and ±100 the full control effect.

SMILES	HT1080-NT tox	IL-1B inflam inh	DT40 TDP1 no CPT	HT1080 IDH1KD tx	TDP1 cell CPT	uPA surface inh
COc1ccccc1C(CNC(=O)C1CCN(C(=O)Nc2ccccc2)CC1)N1CCCC1 (centres undefined)	3.8%	-3.2	14.2%	2.8%	-2.0%	10.9%
C/C(=N\NC(=O)c1ccc(Cl)c(Cl)c1)c1ccccn1	?	-103.4*	0.517µM*	1.84µM*	0.411µM*	2.0%
CCOC(=O)c1c(-c2ccccc2)oc2ccc(NS(=O)(=O)c3ccc(C)cc3)cc12	.	.	2.91µM*	.	2.91µM*	.
COc1ccc(NC(=O)CC(C)S(=O)(=O)c2cc3c(cc2C)NC(=O)CO3)cc1OC (centres undefined)	.	.	2.4%	.	-1.0%	.
O=C1C2C3C=CC(C3)C2C(=O)N1/N=C/c1cc(Br)cc([N+](=O)[O-])c1O (centres undefined)	?	-26.7	23.1µM*	?	?	-5.1%
COc1ccc(C2=NOC(C3(S(=O)(=O)c4ccccc4)CC(O)C3)C2)cc1 (centres undefined)	16.8%	3.4	-22.4%	4.9%	-19.4%	-14.6%
COc1ccc(-c2ccc(OC)c([C@H]3[C@H]4C=CC[C@@H](C)[C@@H]4C(=O)N3Cc3ccccc3)c2)cc1C	16.3%	26.4	10.3µM*	8.3%	?	17.7%
CCOc1ccccc1N(CC(=O)Nc1cccnc1)S(=O)(=O)c1ccc(C)cc1	-0.4%	1.5	?	-1.1%	18.4µM*	1.6%
O=S(=O)(Nc1cccc(-c2cn3cccnc3n2)c1)c1ccc(Cl)cc1	1.8%	-70.2*	?	-8.3%	?	5.9%
C/C(=N\NC(=O)c1cc(-c2cccs2)nc2ccccc12)c1ccccn1	?	189.7	0.731µM*	?	0.651µM*	?
COC(=O)N/N=C/c1cn(CCOc2ccc(OC)cc2)c2ccccc12	-10.3%	-21.1	?	-11.1%	?	-2.2%
Nc1ccccc1SC(CC(=O)c1ccccc1)c1cccc([N+](=O)[O-])c1 (centres undefined)	?	-103.5*	5.17µM*	?	16.4µM*	.
CCC(C)(C)n1nnnc1C(C(C)C)N(CCN1CCOCC1)Cc1cc2cccc(C)c2[nH]c1=O (centres undefined)	-0.8%	-17.1	-25.2%	?	18.4µM*	.
CC(NC(=O)c1cc(COc2ccc(-n3cncn3)cc2)on1)c1ccc(F)cc1 (centres undefined)	-2.8%	-24.2	?	-14.7%	?	.
Cc1cc(C)cc(NS(=O)(=O)c2csc(C(N)=O)c2)c1	-0.3%	14.2	-24.8%	-9.4%	2.3%	-0.2%
Cc1onc(-c2ccccc2Cl)c1C(=O)N(C)C1CCCCC1	-2.1%	22.0	3.66µM*	-5.8%	4.61µM*	?
COc1ccccc1C(=O)NCCOc1ccc(C(C)(C)C)cc1	-6.5%	-8.5	20.6µM*	-5.8%	?	0.2%
COc1c(O)cc2oc(-c3ccc(O)cc3)cc(=O)c2c1O	-7.0%	8.5	?	-8.0%	29.1µM*	?
COc1cccc(/C=N/NC(=O)CNC(=O)/C=C\c2ccccc2)c1O	-3.3%	37.2	2.06µM*	21.9%	?	?
CN(C)CCCNc1nc2cc(-c3cnn(Cc4ccccc4)c3)sc2c(=O)n1C	9.2µM*	-2.6	?	23.1µM*	?	.
Cc1cccc(-c2nc(CS(=O)CC(=O)N3CC(C)CC(C)C3)c(C)o2)c1 (centres undefined)	-0.7%	-23.6	-11.8%	-1.1%	-20.0%	-6.9%
CCOc1ccccc1NC(=O)c1cc2c(=O)[nH]c3ccccc3c2s1	.	.	6.9%	.	-27.0%	.
CCCCC[C@@H]1C=C(C(=O)O)[C@H](c2cccc(C)c2)N1S(=O)(=O)c1ccc(C)cc1	-11.5%	12.3	-20.0%	-10.6%	-19.6%	-7.9%
COCCn1c(SCC(=O)c2c(C)[nH]c3ccccc23)nc2cc(C(=O)NC(C)C)ccc2c1=O	.	.	16.4µM*	.	11.6µM*	.
O=C(NCc1cccs1)C1C(=O)Nc2ccccc2C(=O)N1Cc1ccccc1 (centres undefined)	-0.6%	6.9	19.6%	-2.4%	14.6%	.
SMILES	HT1080-NT tox	IL-1B inflam inh	DT40 TDP1 no CPT	HT1080 IDH1KD tx	TDP1 cell CPT	uPA surface inh
CCOC(=O)C1CCCN(C(=O)c2cnn(-c3ncc4c(n3)-c3ccccc3CCC4)c2C2CC2)C1 (centres undefined)	.	.	-20.5%	.	10.7%	.
COc1ccc(C(=O)N/N=C\c2ccc(OC)c(COc3ccccc3Br)c2)c(OC)c1	1.3%	-14.1	?	?	23.1µM*	-18.9%
COc1ccc(CCNC(=S)NC2CCN(Cc3ccccc3)CC2)cc1	-1.6%	?	23.1µM*	-7.2%	?	-2.1%
COc1ccc(C2(CNC(=O)c3ccccc3[N+](=O)[O-])CCOCC2)cc1	14.6%	13.9	-7.7%	21.0%	-1.5%	-1.3%
COCCNC(=O)C1(C)CCCN(C(=O)c2cccc(Cl)c2)C1 (centres undefined)	-1.4%	5.2	-1.7%	0.0%	-21.9%	.
O=Cc1ccc(C(=O)OCC(=O)NCc2ccco2)cc1	2.2%	13.6	7.5%	0.2%	-5.3%	0.4%
CCOc1ccc(CNc2cc(C)nc3nc(-c4cccc(C)c4)nn23)cc1OC	.	.	18.4µM*	.	?	.
CCOC(=O)Cc1csc(NC(=O)c2cccc(OC)c2)n1	5.0%	-0.3	?	0.1%	-29.4%	-0.9%
COc1cc(NC(=O)N2CCC(CN3CCCC3)CC2)cc(OC)c1OC	.	.	5.4%	.	17.9%	.
Cc1cccc(NC(=O)C2CCN(c3nc(C)cc(C)n3)CC2)c1	-4.5%	0.6	?	-0.8%	?	2.3%
CCN(CC)S(=O)(=O)c1ccc(N2CCOCC2)c(NC(=O)c2sccc2C)c1	-0.7%	?	18.4µM*	14.5%	?	-7.3%
CCCCN(CC)S(=O)(=O)c1ccccc1	-1.1%	-16.4	?	-0.6%	?	-9.3%
CCOC(=O)c1c(-c2ccccc2)nc2ccc(Cl)cn12	5.9%	13.6	16.4µM*	3.8%	?	-0.6%
CCC(C)NC(=O)CSc1nc2cc3c(cc2c(=O)n1CCCCCC(=O)NCc1ccc2c(c1)OCO2)OCO3 (centres undefined)	.	.	-22.2%	.	-4.3%	.
O=C(NCCc1ccccn1)c1c(-c2ccccc2)sc2ccccc12	-4.4%	-0.2	16.4µM*	-1.2%	?	-3.2%
CC(=O)Nc1ccccc1OC(C)C(=O)N1CC(C)CC(C)C1 (centres undefined)	3.5%	7.3	20.6µM*	17.8%	?	-1.2%
COc1ccccc1NC(=O)/C(C#N)=C/C=C/c1ccco1	1.78µM*	22.9	1.16µM*	1.41µM*	1.3µM*	.
CCCC1S/C(=N/N=C/c2ccco2)NC1=O (centres undefined)	17.1%	2.8	-11.9%	13.3%	-3.3%	1.4%
Cc1ccc(NC(=O)CSc2[nH]c(=O)ncc2C)cc1	.	.	-15.2%	.	?	.
Cc1[nH]c(-c2ccc(F)cc2)cc1C(=O)N1CCN(c2ccccc2)CC1	-27.7%	-55.7*	?	-20.8%	?	6.9%
